# Measured values taken from PubChem BioAssay AID504332 (National Center for Advancing Translational Sciences (NCATS), 2011).
# In all, about 350,000 compounds went through this assay and about 31,000 (8.9%) were called active. Entries that show only a call come without a potency. About 15% were inconclusive and are not listed. For the sample, actives were picked, then their nearest neighbours and some compounds at random. The source holds several records for some structures; these can differ, active in one and inactive in another. Unmarked numbers belong to inactive results. Calls come from the whole dose curve; as a rule, active = well fitted inhibition curve with a large enough effect; inconclusive = small, poorly fitted or top-dose-only effect; inactive = no such curve, though single readings can be large or run the other way.
# Biological target: Histone-lysine N-methyltransferase EHMT2 (Homo sapiens) (UniProt Q96KQ7)
# Test: qHTS Assay for Inhibitors of Histone Lysine Methyltransferase G9a; note: nearly all actives have a fitted effect of over 75% in size
# Details: G9a H3K9 monomethylation, AlphaScreen, 2 h; series mostly up to 59 µM
# Summary of the method: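 Using a bead-based AlphaScreen, monomethylated H3K9 product from 2 h room-temperature reactions (G9a 20 nM, peptide 500 nM, SAM 20 uM) was detected with 0.5 ug/mL rabbit anti-H3K9me1 antibody.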
# Potency is the fitted concentration of half-maximal effect.
# Sequence of Histone-lysine N-methyltransferase EHMT2 (Homo sapiens) (Q96KQ7 913-1193 limits assumed): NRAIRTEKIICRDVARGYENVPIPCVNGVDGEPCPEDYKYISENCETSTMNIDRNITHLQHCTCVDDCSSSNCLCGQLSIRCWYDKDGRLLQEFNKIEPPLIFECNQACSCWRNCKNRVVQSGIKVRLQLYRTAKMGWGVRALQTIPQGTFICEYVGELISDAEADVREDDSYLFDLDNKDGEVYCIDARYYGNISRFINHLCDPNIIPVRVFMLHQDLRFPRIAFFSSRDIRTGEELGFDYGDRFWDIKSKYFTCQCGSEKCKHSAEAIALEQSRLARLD
SMILES,Potency,"activity, negative = inhibition"
CCOC(=O)c1cccc(NC(=O)C2CCN(c3ncnc4c3nc3n4CCCCC3)CC2)c1,inactive,
Cc1ccc(CSCC(N)C(=O)O)cc1 (stereo unspecified),15.8 µM (active),
CCN1CCN(C(=O)CSc2ccc(C)cc2)CC1,inactive,
Cc1ccc(S(=O)(=O)N2CCOCC2)cc1C(=O)NCc1ccc(F)cc1,inactive,
CCCCCCn1c(CN2CCCC(C)C2)nc2c1c(=O)n(C)c(=O)n2C (stereo unspecified),inactive,
CCOC(=O)N1CCc2c(sc(NCc3cccc(F)c3)c2C(=O)Nc2ccccc2OCC)C1,1.41 µM (active),
O=C(CSc1nnc(-c2ccco2)n1Cc1ccccc1)NC(=O)NCc1ccco1,inactive,
COc1ccc(CN2CCN(C(=O)c3cc(C4CC4)nn3-c3ccccc3)CC2)cc1F,inactive,
COc1ccc(-c2c(C)c3ccc(O)c(CN4CCCC4)c3oc2=O)cc1OC,inactive,
CCOc1ccc(Nc2nc(Cc3nnc(SCC(=O)NC4CCCC4)n3C)cs2)cc1,28.2 µM (active),
C/C(=N\Nc1ccc(S(N)(=O)=O)cc1[N+](=O)[O-])c1cccs1,25.1 µM (active),
Cc1ccc2nc(SCC(=O)Nc3cccc4ccccc34)nc(=O)n2c1,,-26.2% [at 102 µM]
O=C(NCCc1ccc(C(F)(F)F)cc1)c1ccc2c(c1)OCO2,inactive,
CCOC(=O)c1ccc(NC(=O)CCS(=O)(=O)c2ccc(C)cc2)cc1,inactive,
O=S(=O)(c1ccc(NC(=S)NN=C(C2CC2)C2CC2)cc1)N1CCOCC1,1.78 µM (active),
COc1ccc(OC(C)C(=O)NCCc2nc3ccccc3[nH]2)cc1 (stereo unspecified),inactive,
Brc1ccc2nc(N3CCCC3)sc2c1,,5.39% [at 102 µM]
CCCCC(=O)Nc1ccc2c(c1)OCCO2,inactive,
COc1ccccc1NC(=O)C1=C(C)Nc2nc(SCC(=O)c3ccc(C)cc3)nn2C1c1ccccc1C (stereo unspecified),inactive,
COc1cc(/C=C2/C(=O)ON=C2C)ccc1OCc1cccc(F)c1,50.1 µM (active),
O=C(C1CC1)N1CCc2cc(Br)cc(S(=O)(=O)N3CCN(c4ccccc4F)CC3)c21,inactive,
CC(C)CN(C(=O)CSc1ncnc2sccc12)C1CCS(=O)(=O)C1 (stereo unspecified),,0.939% [at 12.7 µM]
O=C(Nc1cc(Cl)cc(Cl)c1)C(NCCCO)c1ccccc1 (stereo unspecified),inactive,
Cc1cccc(C(=O)Nc2ccc(S(=O)(=O)N3CCCCC3c3cccnc3)cc2)c1 (stereo unspecified),inactive,

SMILES,Potency,"activity, negative = inhibition"
COc1ccc(S(=O)(=O)Nc2ccc(O)c(Sc3nc4ccccc4s3)c2)cc1,4.47 µM (active),
COC(=O)c1ccccc1NS(=O)(=O)c1ccc2c(c1)CCCN2C(C)=O,inactive,
CS(=O)(=O)N1CCc2nc(-c3ccccc3)sc2C1,,6.88% [at 102 µM]
Cc1ccc(CNC(=O)c2c(-c3ccccc3)noc2C)cc1,inactive,
Cc1ccc(NNC(=O)c2c(F)cccc2Cl)cc1Cl,inactive,
COc1ccccc1Oc1nc(-c2cccnc2)nc2ccccc12,inactive,
Cc1cccc(CC(=O)N2CC(=O)Nc3ccc(F)cc3C2c2ccccc2)c1 (stereo unspecified),inactive,
COc1ccc(-c2ccc3nnc(SCC(=O)Nc4ccc(NC(C)=O)cc4)n3n2)cc1,inactive,
Cc1ccnc(NC(=O)CCC(=O)N(CC(=O)NCCc2ccccc2)Cc2cccs2)c1,,7.27% [at 102 µM]
COc1ccc2nc(N3CCN(C(=O)c4ccc([N+](=O)[O-])o4)CC3)sc2c1,inactive,
O=c1cc(-c2ccccc2)[nH]c2nc(Cl)ccc12,20 µM (active),48.3% [at 12.7 µM]
O=C(Cc1ccc(-c2ccccc2)cc1)NC(c1ccccc1)c1ccccc1,7.08 µM (active),
CC(C)c1cc(C(=O)N/N=C/C(Br)=C/c2ccccc2)n[nH]1,inactive,
CCOc1ccc(OCC)c(NC(=O)c2c(C)nn(-c3ccccc3)c2-n2cccc2)c1,inactive,
COC(=O)c1ccc(C(=O)OC)c(NC(=S)N2CCN(c3cc(Cl)ccc3C)CC2)c1,inactive,
Cn1c(=O)[nH]c(=O)c2c1nc(Br)n2CCCCSc1nc2ccccc2o1,inactive,
O=C(NCC(c1cccnc1)N1CCc2ccccc21)c1cccc(C(F)(F)F)c1 (stereo unspecified),inactive,
COc1ccc(S(=O)(=O)Nc2ccccc2C(=O)N2CCCC2)cc1C,inactive,
Cc1cc(Cl)ccc1OCCCC(=O)Nc1cccc(-n2cnnn2)c1,inactive,
Cc1ccc(CCN2CC(C(=O)O)CC2=O)cc1 (stereo unspecified),inactive,
COc1ccc(C23NCCN2C(=O)c2ccccc23)cc1 (stereo unspecified),inactive,
CCOC(=O)c1ccc(N2C(=O)c3[nH]nc(-c4ccccc4)c3C2c2ccc(C(C)C)cc2)cc1 (stereo unspecified),inactive,
Cc1ccc(C(=O)NC(=S)NCc2cccnc2)cc1,,-24.2% [at 102 µM]
COc1ccc(-c2nc3ccccc3c(=O)n2CCc2ccc(O)cc2)cc1,,12.4% [at 102 µM]

SMILES,Potency,"activity, negative = inhibition"
CC(C)C(c1nnnn1C1CCCCC1)N1CCN(C(=O)c2ccco2)CC1 (stereo unspecified),,8.41% [at 102 µM]
Cc1cc(NC(=O)COc2ccccc2C#N)no1,inactive,
COc1cccc(C(=O)Nc2ccc(-c3cc(C(F)(F)F)nn3-c3ccccc3)cc2)c1,inactive,
CCOc1ccccc1NC(=O)Cn1c(=O)n(Cc2ccccc2)c(=O)c2c(C)c(C(=O)N(C)C)sc21,inactive,
CC(=O)Nc1ccc(NC(=O)C2CCCN(S(=O)(=O)c3ccc4c(c3)CCCC(=O)N4)C2)cc1 (stereo unspecified),inactive,
O=C(Cn1cc(SCc2ccccc2)c2ccccc21)N1CCCCC1,inactive,
N#Cc1nc(Cc2cccc3ccccc23)oc1NCc1ccc2c(c1)OCO2,10 µM (active),
O=C(Oc1ccc([N+](=O)[O-])cc1)c1ccc2ccccc2n1,12.6 µM (active),
CCCCNC(=O)N(O)C1N(/N=C/c2ccccc2O)C(=S)SC1(C)C (stereo unspecified),inactive,
CN(Cc1ccccc1F)C(=O)C(Cc1ccccc1)NC(=O)c1ccccc1 (stereo unspecified),inactive,
O=C(NC1CCCCC1)c1ccc(-c2ccc(Cl)cc2)o1,44.7 µM (active),
CC(NC(=O)Nc1cccc([N+](=O)[O-])c1)c1ccc2c(c1)OCO2 (stereo unspecified),,-49.8% [at 102 µM]
CC(C)C(=O)Nc1nnc(SCC(=O)N2C(C)CCCC2C)s1 (stereo unspecified),79.4 µM (active),
NS(=O)(=O)c1ccc2nc(NC(=O)COc3ccccc3)sc2c1,inactive,
CC(=O)c1ccc(N2CCN(C3C(=O)c4ccccc4N3C(C)=O)CC2)cc1 (stereo unspecified),inactive,
Cc1coc2c(O)cc3c(c12)OC1(N2CCCCC2)C(=O)NCCCC31 (stereo unspecified),7.94 µM (active),
Cc1csc(=NC(=O)c2ccccc2)n1CCO,inactive,
CCOc1cc(C(=O)NCCc2csc3nc(-c4ccc(C)cc4)nn23)cc(OCC)c1OCC,inactive,
CSc1nc(-c2ccccc2Cl)nc2c1Cc1c(CO)cnc(C)c1O2,inactive,
CCCCn1c(N)c(N(CC(C)C)C(=O)c2cccc(S(=O)(=O)N3CCN(C(C)=O)CC3)c2)c(=O)[nH]c1=O,,-7.91% [at 102 µM]
O=C(C1CCN(C2CCN(Cc3cccc4c3OCO4)CC2)CC1)N1CCOCC1,inactive,
CC(OC(=O)C1CC(=O)N(Cc2ccccc2)C1)C(=O)Nc1ccccc1[N+](=O)[O-] (stereo unspecified),56.2 µM (active),
COC(=O)c1ccc(COC(=O)CNC(=O)c2cccc(OC)c2)o1,inactive,
CCNC(=O)c1cc2n(n1)CCCN(Cc1ccc(C)cc1)C2=O,,-1.49% [at 12.7 µM]

SMILES,Potency,"activity, negative = inhibition"
CC(NC(=O)c1ccc(N2CCNCC2)c([N+](=O)[O-])c1)C12CC3CC(CC(C3)C1)C2 (stereo unspecified),inactive,
COc1cc(C(=O)N2CCOCC2)cc(OC)c1OC,inactive,
COc1cc(CN2CCN(Cc3ccc(C)cc3)CC2)c([N+](=O)[O-])cc1OC,4.47 µM (active),
CCOC(=O)CSc1nc2c(c(=O)n(C)c(=O)n2C)n1Cc1ccccc1F,inactive,
COc1cccc(N2CC(C(=O)Nc3c(C)cccc3C)CC2=O)c1 (stereo unspecified),inactive,
CC(C)OC(=O)c1ccc(COc2ccc3ccc(=O)oc3c2)o1,inactive,
Cc1c(C(=O)Nc2ccccn2)oc2ccc(Br)cc12,inactive,
CCOc1ccc(S(=O)(=O)N2CCCC(C(=O)N3CCC(C(N)=O)CC3)C2)cc1Cl (stereo unspecified),inactive,
O=C(C[n+]1cc(-c2ccc(Cl)c(Cl)c2)n2c1CCC2)c1cccs1,inactive,
O=C(CSc1nnc(-c2ccco2)n1CC1CCCO1)c1ccccc1 (stereo unspecified),50.1 µM (active),
O=C(Nc1cccc(NC(=O)N2CCN(c3ccccc3)CC2)c1)N1CCN(c2ccccc2)CC1,inactive,
CCCCn1c(SCC(=O)N2CCOCC2)nc2c1c(=O)n(C)c(=O)n2C,inactive,
CCOc1ccc(NS(=O)(=O)c2ccc(C(=O)NCC(c3ccccc3OC)N3CCCC3)cc2)cc1 (stereo unspecified),1.26 µM (active),
CCc1cccc(NC(=O)Cn2nc(CC)n3c(cc4cc(C)ccc43)c2=O)c1,inactive,
O=C(CN1CCN(c2ccccc2)CC1)Nc1ccc(F)cc1,inactive,
CC1CCN(C(=O)CCNC(=O)c2ccccc2)CC1,inactive,
C=CCOc1cccc(CNn2cn[nH]c2=S)c1,,24.4% [at 0.0925 µM]
Cc1ccc(OCC(=O)OCc2cc(=O)n3nc(C4CC4)sc3n2)cc1C,inactive,
NS(=O)(=O)c1cccc(NC(=O)COC(=O)/C=C/c2ccco2)c1,25.1 µM (active),
COc1ccc(C2CC(=O)Nc3cc(C)c(C)cc32)c(OC)c1OC (stereo unspecified),,11.9% [at 102 µM]
CC(C)c1ccc(OCC(=O)N(Cc2ccc(N(C)C)cc2)C2CCS(=O)(=O)C2)cc1 (stereo unspecified),12.6 µM (active),
O=C(N/N=C\c1cc2c(cc1Cl)OCO2)c1ccc(Br)s1,,-6.61% [at 102 µM]
COc1ccc(C(=O)Nc2ccc(N3CCC(C)CC3)cc2)cc1Br,,-10% [at 102 µM]
